Reference: PubChem BioAssay (NCATS)
Results filed as inconclusive are left out. Calls of active or inactive are those of the source. Unless noted, calls follow the shape of the dose curve; as a rule, active = well fitted curve in the direction sought with a large enough effect; inconclusive = small, poorly fitted or top-dose-only effect, or another doubt; inactive = no such curve, though single readings can be large; an effect the other way counts as inactive or inconclusive.

How the values were obtained:
[1] = P-glycoprotein substrates identified in KB-8-5-11 adenocarcinoma cell line, qHTS therapeutic library screen (AID 1346987); also: nearly all actives have a fitted effect of over 65% in size; also: potency is read from the fitted curve at half-maximal effect
In short: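 In this qHTS, P-gp-rich KB-8-5-11 cells received library compounds across a concentration range. Viability was quantified by luminescence after 72 h at 37 degree C.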

[2] = test system: Zika virus NS2B-NS3 protease (unlinked complex); assay: Primary screen GU Rhodamine qHTS for Zika virus inhibitors: Unlinked NS2B-NS3 protease assay (AID 1347159); also: % is scaled to controls: 0 for no effect and ±100 for the full control effect; nearly all actives have a fitted effect of over 60% in size
In short: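 Enzyme 25 nM in Tris-HCl pH 8.0 + 0.01% Tween 20; compounds up to 114 microM, 15 min RT dark; + Rhod110 substrate 1.5 microM; read t0 and 15 min; delta fluorescence → % inhibition → 4-parameter Hill fit.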

[3] = test system: HaCat; assay: Cytotoxic Profiling of Annotated Libraries Using Quantitative High-Throughput Screening (AID 1296008); conditions: Five cell lines viability, CellTiter-Glo ATP luminescence, 48-72 h; max response: stronger effect = lower value; also: nearly all actives have a fitted effect of over 60% in size; also: potency is read from the fitted curve at half-maximal effect; as to max response: % is scaled to controls: 0 for no effect and ±100 for the full control effect
In short: (§1)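 Compounds were pin-transferred onto cells and incubated 48 or 72 hr at 37 degree Celsius, 95% humidity. CellTiter-Glo was added, plates sat 10 min at room temperature, then ATP-coupled luminescence was imaged as the viability read-out.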

[4] = test system: CAOV3; assay: Primary qHTS to identify gynecologic anti-cancer compounds using libraries of approved drugs and bioactive compounds (AID 1345084); conditions: Gynecologic cancer cell panel viability, ATPlite luminescence, 48 h; series mostly up to 57.5 µM; also: nearly all actives have a fitted effect of over 55% in size; also: potency is read from the fitted curve at half-maximal effect
In short: (§2)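 In this quantitative HTS, cell killing is estimated from loss of ATP-dependent luciferase light. Cells see five compound concentrations over a 48 h exposure.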

[5] = test system: SKOV3; assay: as above; conditions: Gynecologic cancer cell panel viability, ATPlite luminescence, 48 h; series mostly up to 57.5 µM
In short: as §2

[6] = biological target: Cytochrome P450 2C9 (Homo sapiens) (UniProt P11712); assay: Cytochrome P450 family 2 subfamily C member 9 (CYP2C9) small molecule antagonists: luciferase biochemical (cell-free) qHTS assay (AID 1645842; active = well fitted curve in the direction sought with a large enough effect in the repeat runs; an effect the other way counts as inactive or inconclusive; also: potency is read from the fitted curve at half-maximal effect; nearly all actives have a fitted effect of over 55% in size)
In short: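 P450-Glo CYP2C9 system: proluciferin substrate with enzyme in mix containing 0.4% BSA, 10 min at room temperature, then NADPH regeneration solution added and incubated 1 h at 37C. Detection reagent stopped reaction; luminescence read after 20 min as RLU.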

[7] = test system: NIH3T3; assay: Cytotoxic Profiling of Annotated Libraries Using Quantitative High-Throughput Screening (AID 1296008); conditions: Five cell lines viability, CellTiter-Glo ATP luminescence, 48-72 h; max response: stronger effect = lower value; also: nearly all actives have a fitted effect of over 60% in size; also: potency is read from the fitted curve at half-maximal effect; as to max response: % is scaled to controls: 0 for no effect and ±100 for the full control effect
In short: as §1

[8] = qHTS drug screen for cell cycle checkpoint inhibitors in PARPi-resistant BRCA-mutant ovarian cancer cell lines. (AID 1963452; calls by dose curve); conditions: PEO1/OlaR viability, CellTiter-Glo luminescence, 96 h, stronger effect = lower value
In short: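 PEO1, PEO4 and PEO1/OlaR ovarian cancer cells, 600 per well, exposed 96 h at 37C to a dilution series. Viability read by CellTiter-Glo luminescence, normalized to DMSO and empty wells; activity summarized as Z-AUC.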

[9] = qHTS assay to identify inhibitors of the type 1 interferon - major histocompatibility complex class I in skeletal muscle: Counter screen cell viability and HiBit confirmation (AID 1347412); conditions: iHSKM muscle cells + IFN-b, HiBiT or CellTiter-Glo, 24 h; for activity change, negative = inhibition: at 45.9 µM (top of the series); also: potency is read from the fitted curve at half-maximal effect; as to activity change, negative = inhibition: % is scaled to controls: 0 for no effect and ±100 for the full control effect; as to all read-outs here: nearly all actives have a fitted effect of over 60% in size
In short: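 Duplicate plates, pinned identically: one read for HiBiT-tagged endogenous HLA-B luminescence, the other for ATP-content viability via CellTiter Glo. Cells were genome-engineered human myoblasts given 4 ng/ml IFN-b; compounds 12-pt, 1:3 from 46 uM final; 24 hr exposure.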

[10] = biological target: Catechol O-methyltransferase (Homo sapiens) (UniProt P21964); assay: Confirmatory Screen for Target Class Profiling of Small Molecule Inhibitors of Methyltransferases (AID 1745852; calls by dose curve; also: potency is read from the fitted curve at half-maximal effect; as to activity change, negative = inhibition: % is scaled to controls: 0 for no effect and ±100 for the full control effect); conditions: MTase-Glo luminescence, SAH detection, recombinant enzyme; measured here: COMT max response; stronger effect = lower value
[11] = biological target: Guanidinoacetate N-methyltransferase (Homo sapiens) (UniProt Q14353); assay: as above; conditions: activity change, negative = inhibition: at 57.3 µM (top of the series) unless noted
[12] = biological target: Nicotinamide N-methyltransferase (Homo sapiens) (UniProt P40261); assay: as above; conditions: MTase-Glo luminescence, SAH detection, recombinant enzyme; measured here: NNMT max response; stronger effect = lower value
[13] = biological target: Phenylethanolamine N-methyltransferase (Homo sapiens) (UniProt P11086); assay: as above; conditions: MTase-Glo luminescence, SAH detection, recombinant enzyme; measured here: PNMT max response; stronger effect = lower value
[14] = biological target: N-terminal Xaa-Pro-Lys N-methyltransferase 1 (Homo sapiens) (UniProt Q9BV86); assay: Confirmatory qHTS for Inhibitors of N-terminal methyltransferase 1 (NTMT1): MTaseGlo Assay (AID 1645874); also: nearly all actives have a fitted effect of over 65% in size; also: potency is read from the fitted curve at half-maximal effect;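 as to activity change, negative = inhibition: luminescence from SAH made as NTMT1 methylates SPKRIA peptide using SAM; 0% = DMSO control and -100% = no-enzyme control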
In short: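 Enzyme mix (125 nM NTMT1, 100 uM SAM) + compound, 15 min RT; + 1 uM SPKRIA, 30 min RT, dark; MTase-Glo reagent 30 min, detection solution 30 min; luminescence. % inhibition vs no-enzyme/DMSO controls, 4-parameter Hill fit.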

[15] = qHTS to identify inhibitors of the type 1 interferon - major histocompatibility complex class I in skeletal muscle: primary screen against the NCATS Mechanism Interrogation Plate v5.0 (MIPE) Libary (AID 1347411); also: nearly all actives have a fitted effect of over 65% in size; also: potency is read from the fitted curve at half-maximal effect;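 as to activity change, negative = inhibition: plate controls were vehicle for no effect and reference inhibitor for full effect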
In short: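 HLA-B HiBit myoblasts, dexamethasone-free medium + 4 ng/ml IFN-b, 24 h compound, 11-pt 1:3 from 46 uM final. Readout: Nano-Glo HiBiT lytic luminescence after 10 min lysis, RT.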

[16] = biological target: Cytochrome P450 2D6 (Homo sapiens) (UniProt P10635); assay: Cytochrome P450 family 2 subfamily D member 6 (CYP2D6) small molecule antagonists: luciferase biochemical (cell-free) qHTS assay (AID 1645840; active = well fitted curve in the direction sought with a large enough effect in the repeat runs; an effect the other way counts as inactive or inconclusive; also: nearly all actives have a fitted effect of over 55% in size; also: potency is read from the fitted curve at half-maximal effect)
In short: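 P450-Glo CYP2D6 system: proluciferin substrate converted by enzyme to luciferin, read by luminescence proportional to activity. Enzyme-substrate mix with compound 10 min at room temperature, then NADPH regeneration 1 h before detection reagent.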

[17] = measured here: PEO1 parental Z-AUC

Chain of N-terminal Xaa-Pro-Lys N-methyltransferase 1 (Homo sapiens) (Q9BV86 whole entry, looked up): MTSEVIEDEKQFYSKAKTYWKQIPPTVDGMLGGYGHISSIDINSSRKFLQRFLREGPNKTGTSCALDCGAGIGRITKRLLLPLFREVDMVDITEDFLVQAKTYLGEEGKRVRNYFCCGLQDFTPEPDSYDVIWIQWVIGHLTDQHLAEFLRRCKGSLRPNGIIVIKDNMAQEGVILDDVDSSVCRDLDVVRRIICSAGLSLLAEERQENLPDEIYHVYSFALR
Chain of Nicotinamide N-methyltransferase (Homo sapiens) (P40261 whole entry, looked up): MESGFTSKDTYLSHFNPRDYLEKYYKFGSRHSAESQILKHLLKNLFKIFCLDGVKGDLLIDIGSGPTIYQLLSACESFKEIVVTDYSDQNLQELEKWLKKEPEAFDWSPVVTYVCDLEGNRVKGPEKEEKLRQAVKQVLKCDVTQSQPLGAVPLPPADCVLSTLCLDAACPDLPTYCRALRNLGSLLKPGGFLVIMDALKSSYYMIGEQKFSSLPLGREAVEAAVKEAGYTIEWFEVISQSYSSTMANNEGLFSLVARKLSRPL
Chain of Catechol O-methyltransferase (Homo sapiens) (P21964 whole entry, looked up): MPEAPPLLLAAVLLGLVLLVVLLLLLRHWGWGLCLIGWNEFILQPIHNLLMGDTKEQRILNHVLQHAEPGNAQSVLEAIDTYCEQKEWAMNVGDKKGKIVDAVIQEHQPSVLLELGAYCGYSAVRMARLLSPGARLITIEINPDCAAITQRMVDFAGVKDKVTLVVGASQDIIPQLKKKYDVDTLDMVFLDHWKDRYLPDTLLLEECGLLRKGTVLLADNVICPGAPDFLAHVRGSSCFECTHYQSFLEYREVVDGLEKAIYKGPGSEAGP
Chain of Phenylethanolamine N-methyltransferase (Homo sapiens) (P11086 whole entry, looked up): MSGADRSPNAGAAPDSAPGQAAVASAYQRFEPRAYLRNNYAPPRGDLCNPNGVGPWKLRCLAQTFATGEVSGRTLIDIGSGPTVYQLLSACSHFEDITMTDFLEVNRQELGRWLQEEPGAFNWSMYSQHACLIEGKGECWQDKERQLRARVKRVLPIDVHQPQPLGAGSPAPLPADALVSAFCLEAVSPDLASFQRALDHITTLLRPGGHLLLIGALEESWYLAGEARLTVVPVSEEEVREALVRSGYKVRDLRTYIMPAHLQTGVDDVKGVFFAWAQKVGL
Chain of Cytochrome P450 2C9 (Homo sapiens) (P11712 whole entry, looked up): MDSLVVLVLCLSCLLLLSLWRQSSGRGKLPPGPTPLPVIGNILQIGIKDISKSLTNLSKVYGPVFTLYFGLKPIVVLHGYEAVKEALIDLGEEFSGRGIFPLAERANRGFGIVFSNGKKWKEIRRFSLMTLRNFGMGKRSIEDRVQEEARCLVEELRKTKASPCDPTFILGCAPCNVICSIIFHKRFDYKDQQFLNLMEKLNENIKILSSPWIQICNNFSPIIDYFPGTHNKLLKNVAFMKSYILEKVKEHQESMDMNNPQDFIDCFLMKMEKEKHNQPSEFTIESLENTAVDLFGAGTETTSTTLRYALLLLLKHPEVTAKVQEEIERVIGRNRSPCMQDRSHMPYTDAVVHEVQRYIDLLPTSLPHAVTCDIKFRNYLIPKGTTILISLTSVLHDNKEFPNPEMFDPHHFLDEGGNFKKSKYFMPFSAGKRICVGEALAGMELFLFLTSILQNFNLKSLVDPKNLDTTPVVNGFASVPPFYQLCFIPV
Chain of Cytochrome P450 2D6 (Homo sapiens) (P10635 whole entry, looked up): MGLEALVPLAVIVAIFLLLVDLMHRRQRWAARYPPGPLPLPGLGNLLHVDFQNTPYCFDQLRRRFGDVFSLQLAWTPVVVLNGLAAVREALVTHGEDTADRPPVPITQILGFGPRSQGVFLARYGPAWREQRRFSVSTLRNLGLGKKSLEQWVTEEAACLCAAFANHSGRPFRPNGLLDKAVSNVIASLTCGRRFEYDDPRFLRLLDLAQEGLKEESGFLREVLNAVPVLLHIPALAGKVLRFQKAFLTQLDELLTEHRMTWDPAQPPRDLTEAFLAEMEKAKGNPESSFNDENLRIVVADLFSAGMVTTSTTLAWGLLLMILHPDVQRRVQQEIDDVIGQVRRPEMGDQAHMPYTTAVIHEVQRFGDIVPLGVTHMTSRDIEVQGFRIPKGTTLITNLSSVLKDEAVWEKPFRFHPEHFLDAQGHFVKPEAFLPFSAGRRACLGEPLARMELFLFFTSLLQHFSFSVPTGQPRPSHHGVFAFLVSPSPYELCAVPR

CC(=O)C1=C(O)C2c3c[nH]c4cccc(c34)CC2C(C)(C)N(C)C1=O (stereo not drawn)
Potency [1]: 9.2 µM (active) | Potency [2]: inactive | max response [3]: -23.8% (inactive) | Potency [4]: inactive | Potency [5]: inactive

CCS(=O)(=O)N(Cc1cccnc1)c1cccc(-c2ccc(C#N)cc2)c1
Potency [1]: 23.1 µM (active) | Potency [6]: 9.52 µM (active) | max response [7]: -19.5% (inactive)

Cc1ccc(CCCO)c(NCc2ccc3nc(NCCCN4CCOCC4)n(Cc4nc(C)ccc4O)c3c2)c1
Potency [2]: inactive | max response [3]: -12.2% (inactive)

O=c1c(-n2ccnn2)c[nH]n1-c1cc(N2CCOCC2)ncn1
Z-AUC [8]: 1.14 (inactive) | Z-AUC [8, 17]: 0.854 | Z-AUC ([8]; measured here: PEO4 Z-AUC): 1.55 | Potency [3]: 1.86 µM (active) | activity change, negative = inhibition ([9]; HiBiT): -24.7% (inactive) | activity change, negative = inhibition ([9]; Viability): -14.1% (inactive)

C=C1C(=O)O[C@@H]2CC(C)=C([C@@H](C)CCCO)[C@@H](OC(=O)C(C)C)[C@H]12
activity [10]: -63.9% | activity change, negative = inhibition [11]: 0% | activity [12]: -0.804% | activity [13]: 1.36% | max response [7]: -12.2% (inactive) | Potency [4]: inactive

CC(C)(C)c1ccc(-c2nc3ccccc3[nH]2)cc1
Potency [14]: 8.91 µM (active) | activity [10]: -68.9% | Potency [11]: 10.5 µM (active) | activity [12]: -65.6% | activity [13]: -70.3% | max response [3]: -8.47% (inactive) | Potency [5]: 1 µM (active)

COc1cc(-c2cc(-c3ccc(N4CCNCC4)cc3)cnc2C)cc(OC)c1OC
Potency [2]: inactive | Potency [15]: inactive | Potency [16]: inactive | Potency [6]: 19 µM (active) | Z-AUC [8]: -1.12 (inactive) | Z-AUC [8, 17]: -0.592 | Z-AUC ([8]; measured here: PEO4 Z-AUC): -0.59 | outcome [3]: inactive

CC(=O)N[C@@H](CC(=O)O)C(=O)N[C@@H](CCC(=O)O)C(=O)N[C@H](C(=O)N[C@@H](CC(=O)O)C(=O)Nc1ccc2c(C)cc(=O)oc2c1)C(C)C
Potency [2]: inactive | max response [3]: -44.8% (inactive)

C=C(C)C(=O)O[C@H]1[C@H]2C(=C)C(=O)O[C@@H]2C[C@@H](C)/C=C\C(=O)[C@](C)(O)[C@@H]1OC(C)=O
Potency [1]: 2.82 µM (active) | Potency [2]: inactive | Potency [7]: 7.09 µM (active) | Potency [4]: 8.91 µM (active) | Potency [5]: 11.2 µM (active)

C=CC(=O)Nc1cc(Nc2nccc(-c3cn(C)c4ccccc34)n2)c(OC)cc1N(C)CCN(C)C
Potency [1]: 11.6 µM (active) | Potency [2]: inactive | Potency [15]: 8.29 µM (active) | Potency [16]: 23.9 µM (active) | Z-AUC [8]: -0.422 (inactive) | Z-AUC [8, 17]: -0.39 | Z-AUC ([8]; measured here: PEO4 Z-AUC): -1.1 | Potency [3]: 1.03 µM (active) | Potency [4]: 35.5 µM (active) | Potency ([9]; HiBiT): 24.9 µM (active)

O=C(NC(NC(=S)Nc1ccc(F)c([N+](=O)[O-])c1)C(Cl)(Cl)Cl)C(c1ccccc1)c1ccccc1 (stereo not drawn)
Potency [2]: inactive | max response [3]: -1.87% (inactive) | Potency [4]: inactive | Potency [5]: inactive

COc1cc(O)c(C(=O)CCc2ccc(O)cc2)c(O[C@@H]2O[C@H](CO)[C@@H](O)[C@H](O)[C@H]2O)c1
Potency [1]: inactive | Potency [2]: inactive | activity [10]: -69.8% | activity change, negative = inhibition [11]: -2.33% [at 29.8 µM] | activity [12]: 0.372% | activity [13]: 0.533% | outcome [3]: inactive

CC(C)[C@@H](C)/C=C/[C@@H](C)[C@H]1CC[C@H]2C3=CC=C4C[C@@H](O)CC[C@]4(C)C3=CC[C@]12C
outcome [3]: inactive

Oc1ccc(Nc2nc(-c3ccc(Cl)cc3)cs2)cc1
Potency [2]: inactive | Z-AUC [8]: -0.146 (inactive) | Z-AUC [8, 17]: 0.0588 | Z-AUC ([8]; measured here: PEO4 Z-AUC): 0.0633 | max response [3]: -8.45% (inactive) | Potency [4]: inactive | activity change, negative = inhibition ([9]; HiBiT): -38.1% (inactive) | activity change, negative = inhibition ([9]; Viability): 7.19% (inactive)

CCN(CCCOc1ccc2c(Nc3cc(CC(=O)Nc4cccc(F)c4)[nH]n3)ncnc2c1)CCOP(=O)(O)O
Potency [15]: inactive | Z-AUC [8]: 1.19 (inactive) | Z-AUC [8, 17]: 0.684 | Z-AUC ([8]; measured here: PEO4 Z-AUC): 0.183 | Potency [3]: 2.06 µM (active) | Potency [5]: 15.8 µM (active)

CCCCn1ccc(N2CCC(c3ccccc3)CC2)c(Cl)c1=O
outcome [3]: inactive

COc1cc(N2CCN(C(C)=O)CC2)ccc1Nc1ncc(Cl)c(Nc2ccc(N3CCN(C(C)=O)CC3)cc2OC)n1
Potency [1]: 20.6 µM (active) | Potency [2]: inactive | Potency [6]: 5.35 µM (active) | Potency [14]: 49.4 µM (active) | Z-AUC [8]: 0.859 (inactive) | Z-AUC [8, 17]: 0.393 | Z-AUC ([8]; measured here: PEO4 Z-AUC): 0.132 | Potency [7]: 4.11 µM (active)

CC1CCCC(SCC(O)C(=O)O)CC(=O)c2c(O)cc(O)cc2CC(=O)O1 (stereo not drawn)
max response [3]: -1.3% (inactive)

COc1ccccc1NC(=O)Nc1ccc2ccccc2c1
Potency [14]: inactive | max response [3]: -10% (inactive) | Potency [5]: inactive
